Test results: PubChem BioAssay (NCI)
About 79,000 compounds went through this panel and 15% of them were active in at least one assay; those are over-represented in the sample as a whole. The source made the active and inactive calls. Cut-off read from the data, not from the text of the source: active = growth inhibition above about 70%; inactive = the rest. Where a SMILES comes first, the peptide text is derived from it. Bridges are numbered along the chain shown (N, C = ends). Roman numbers before positions name the chains, in order. The star is where a group is joined. Cbz = O=C(OCc1ccccc1)*

What was measured:
[1] = NCI Yeast Anticancer Drug Screen. Data for the rad50 strain (AID 155);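 note: 0% = growth of vehicle-only cultures of the same strain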; conditions: S. cerevisiae rad50 strain growth inhibition; at 50.0 µM; hits give high values
In short: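 Compounds were tested on a yeast strain with an engineered DNA damage repair alteration; the reported value is growth inhibition normalised to vehicle treatment.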

[2] = NCI Yeast Anticancer Drug Screen. Data for the mec2-1 strain (AID 157); conditions: S. cerevisiae mec2-1 strain, at 50.0 µM, hits give high values
In short: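 Readout is yeast growth inhibition, normalised to vehicle-treated controls, in the mec2-1 strain exposed to compound.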

[3] = NCI Yeast Anticancer Drug Screen. Data for the sgs1 mgt1 strain (AID 161);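 note: 0% = growth of cultures given vehicle only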; conditions: S. cerevisiae sgs1 mgt1 strain, at 50.0 µM, hits give high values
In short: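 This yeast growth screen uses a strain with defined DNA-repair lesions; compound-treated growth is compared with vehicle-treated growth.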

[4] = NCI Yeast Anticancer Drug Screen. Data for the cln2 rad14 strain (AID 165);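 note: 0% = growth equal to vehicle treated cultures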; conditions: S. cerevisiae cln2 rad14 strain, at 50.0 µM, hits give high values
In short: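 Relative to vehicle controls, growth inhibition of compound-treated cln2 rad14 yeast was recorded.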

[5] = NCI Yeast Anticancer Drug Screen. Data for the bub3 strain (AID 167); conditions: S. cerevisiae bub3 mutant strain, at 50.0 µM, hits give high values
In short: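 Growth of a checkpoint-deficient yeast mutant is measured after compound exposure. Values represent inhibition relative to vehicle.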

[6] = NCI Yeast Anticancer Drug Screen. Data for the mlh1 rad18 strain (AID 175); conditions: S. cerevisiae mlh1 rad18 strain growth inhibition; at 50.0 µM; hits give high values
In short: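 Test agents were incubated with a yeast strain of defined genotype (DNA damage repair defect). Inhibition of growth was derived by comparison with vehicle-exposed cultures.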

Measured: growth inhibition

CCOc1cc(/C=N/NC(=O)C(O)C(O)C(O)C(O)CO)ccc1O (stereo not drawn)
inactive: [1] 1.5% | [2] 38.6% | [3] 27.9% | [4] 4.45% | [5] 39.8% | [6] 30.6%

Cc1nc2ccccc2c(Br)c1Br
inactive: [1] 14.5% | [2] 7.35% | [3] 3.55% | [4] 11.2% | [5] -4.05% | [6] 6.5%

COCc1cc(=O)c(OC)cn1CCO
inactive: [1] -40.5% | [2] -17.9% | [3] -25.9% | [4] -63.1% | [5] 0% | [6] -5.2%

C[C@]12C(=O)C=CCC1=CC[C@@H]1[C@@H]2[C@H]2CC3(O)C(=O)O[C@@]4(C)[C@H]5C[C@@]6(C)[C@@H]7[C@@]2(O)[C@]1(OC[C@H]6C(=O)O5)O[C@]734 (stereo partly drawn)
inactive: [1] 9.6% | [2] 16.3% | [3] -9.3% | [4] 1% | [5] -22.4% | [6] -55%

C=C1C2CCC3(CCC4C5(C)CCCC4(CN(C(C)=O)C5)C3C2)C1O (stereo not drawn)
inactive: [1] 11.2% | [2] -5.1% | [3] 10.3% | [4] 1.4% | [5] 6.25% | [6] 8.95%

O=C1c2ccccc2C(=O)N1CCCSc1ccccc1
inactive: [1] -10.2% | [2] -12.7% | [3] -21.9% | [4] -15.6% | [5] -32.4% | [6] -33.9%

CC(=O)CC(=O)Nc1ccc(Cc2ccc(NC(C)=O)cc2)cc1
inactive: [1] 8.3% | [2] 9.8% | [3] 10% | [4] 5.55% | [5] 2.8% | [6] 21.8%

C[CH2][GeH][CH2]C.C[CH2][Ge]([CH2]C)[CH2]C
inactive: [3] 60.8%
active: [1] 95.2% | [2] 97% | [4] 96.5% | [5] 96% | [6] 94.8%

CCN(CC)CCN1C(=O)c2cccc3cc(N)cc(c23)C1=O
inactive: [1] -1.9% | [2] -27.3% | [3] -7.4% | [4] -3.75% | [5] -9.6% | [6] 2.2%

COc1ccccc1C1c2cc3c(cc2OC(O)(CO)C1C(=O)O)OCO3 (stereo not drawn) (tested in a mixture with another compound)
inactive: [1] -18.4% | [2] -22.7% | [3] -15.3% | [4] -14% | [5] -20.6% | [6] -3.15%

CCCCCCC1(C)OCC(c2ccccc2)O1 (stereo not drawn)
inactive: [1] -0.1% | [2] -33.5% | [3] 5.95% | [4] -11.7% | [5] 2.2% | [6] 9.65%

CCOC(=O)NN(C(=O)OCC)C(=C(C1=CCCCC1)N1CCOCC1)N(NC(=O)OCC)C(=O)OCC
inactive: [1] -14.4% | [2] 4.25% | [3] 3.3% | [4] 1.9% | [5] -4.8% | [6] -6.5%

CC(C)CN(CC(=O)Nc1cccc(Cl)c1)CC(C)C
inactive: [1] -4.35% | [2] 11.9% | [3] 4.15% | [4] -17.9% | [5] 5.25% | [6] 2.1%

C[C@H](N)[C@@H](O)/C=C/c1ccccc1
inactive: [1] 8% | [2] -16.9% | [3] -0.05% | [4] -4.7% | [5] -9.7% | [6] -8.7%

CCOC(=O)C[N+]1(C)CCC(O)CC1 (stereo not drawn)
inactive: [1] 3.15% | [2] 26.1% | [3] -2.55% | [4] -0.45% | [5] 16.6% | [6] 7.55%

NC1=C(O)C(=O)C(c2ccc3c(c2)CCC3)O1 (stereo not drawn)
inactive: [1] -24.5% | [2] -14.7% | [3] -22.4% | [4] -12.6% | [5] -14% | [6] -9.1%

OCc1ccc(CO)cc1
inactive: [1] 18.4% | [2] 29.6% | [3] -15.6% | [4] -4.2% | [5] 8.65% | [6] 7.2%

CC(C)CCCC(C)C1CCC2C3CC=C4CC(OP(=O)(N5CC5)N5CC5)CCC4(C)C3CCC12C (stereo not drawn)
inactive: [1] 26.8% | [2] 1.4% | [3] 11.4% | [4] 19.3% | [5] -4.1% | [6] 12.2%

CCCCOC(=O)C1C=C(N)CCC1 (stereo not drawn)
inactive: [1] 12.8% | [2] 6.8% | [3] -3.35% | [4] -32.6% | [5] -9.05% | [6] -16.4%

COc1ccc2nc(NC(=O)Nc3ccc(Cc4ccc(NC(=O)Nc5nc6ccc(OC)cc6s5)cc4)cc3)sc2c1
inactive: [1] -14.4% | [2] -19.6% | [3] -10.3% | [4] 10.3% | [5] -8.65% | [6] -12%

Oc1ccc(C(O)CNCCCCCCNCC(O)c2ccc(O)c(O)c2)cc1O (stereo not drawn)
inactive: [1] -17.2% | [2] 6.65% | [3] -2% | [4] 6.5% | [5] -1.45% | [6] -4.65%

O=C1C(=O)C(c2ccccc2)S(=O)(=O)C1c1ccccc1 (stereo not drawn)
inactive: [1] -5.3% | [2] -5.05% | [3] -6.3% | [4] 4.3% | [5] 7.55% | [6] 14.6%

COc1ccc(N2C(=O)C3c4[nH]c5ccccc5c4C4CCCCC4C3C2=O)cc1 (stereo not drawn)
inactive: [1] -3.4% | [2] 5.1% | [3] -7.15% | [4] 9.95% | [5] -1.05% | [6] -6.05%

N#Cc1cc2c(cc1C#N)/C(=N\c1cccc(N)n1)N=C2Nc1cccc(N)n1
inactive: [1] 6.1% | [2] 19.1% | [3] 0.2% | [4] 1.25% | [5] 5.8% | [6] 22%

FC(F)(F)c1cccc(-c2nc3nc(Cl)c(Cl)nc3[nH]2)c1
inactive: [1] 15.1% | [2] -2% | [3] -5.7% | [4] -15.7% | [5] 18.4% | [6] 26.3%

C[C@@H]1C(=O)OCC2=C3C[C@@H](CC[C@@]3(C)C=CC2=O)[C@H](C)C(=O)OCC2=C3C[C@H]1CC[C@@]3(C)C=CC2=O
inactive: [1] 4.3% | [2] -3.7% | [3] -1.35% | [4] 15.7% | [5] 1.7% | [6] 20.8%

CC1(C)OC2C(COCc3ccccc3)=CC(n3ccc(=O)[nH]c3=O)C2O1 (stereo not drawn)
inactive: [1] -8.3% | [2] -16.8% | [3] 1.7% | [4] -0.7% | [5] 10.1% | [6] 14.3%

c1cc(-c2cn3c(n2)SCC3)ccn1
inactive: [1] 15.5% | [2] 5.9% | [3] -12.8% | [4] 7.8% | [5] 25.2% | [6] 19.9%

CN(C)c1ccc2c(c1[N+](=O)[O-])Cc1ccccc1-2
inactive: [1] 18.3% | [2] 3.3% | [3] 6.75% | [4] 14.6% | [5] 32.2% | [6] 6.05%

CC(=O)O[C@@H]1CC[C@@]2(C)C(=O)C34C[C@@]5(C)C([C@@H](C)CCCC(C)C)CCC5(C)[C@](O)(O3)C(=O)[C@H]4C2C1(C)C (stereo partly drawn)
inactive: [1] 18.4% | [2] 24.6% | [3] 11.5% | [4] 1.8% | [5] -0.05% | [6] 27.1%

CC(C)C(NC(=O)C(CSSCC(NC(=O)OCc1ccccc1)C(=O)NC(C(=O)O)C(C)C)NC(=O)OCc1ccccc1)C(=O)O (stereo not drawn) (I: Cbz-Cys-Val-OH / II: Cbz-Cys-Val-OH; disulfide I:1-II:1; configuration not given here)
inactive: [1] 1.4% | [2] 11.3% | [3] -3.75% | [4] -3.25% | [5] -1% | [6] 3.3%

Clc1cc(Cl)c2ncccc2c1
inactive: [1] 4.05% | [2] 17.9% | [3] 3.3% | [4] -30.2% | [5] 17.8% | [6] 11.8%

C=C1C(=O)OC2CC(C)C3CC(OCCCl)OC(OCCCl)C3(C)CC12 (stereo not drawn)
inactive: [1] 13.8% | [2] 7.65% | [3] -3.05% | [4] 7.25% | [5] 5.65% | [6] -6.2%

CCCCC1(NN=C2CCCCC2)C(=O)N(c2ccccc2)N(c2ccccc2)C1=O
inactive: [1] -11.2% | [2] -6.2% | [3] -0.4% | [4] -0.75% | [5] -7.4% | [6] -8.65%

O=C(CSSCC(=O)Nc1ccccc1O)Nc1ccccc1O
inactive: [1] -11.2% | [2] -8.15% | [3] -11.7% | [4] -24.1% | [5] 27.2% | [6] -4.85%

COc1ccccc1NC(=O)C(/C=N/C(N)=S)=C(\C)O
inactive: [1] -20.1% | [2] -6.5% | [3] -33.1% | [4] 7.6% | [5] -3.65% | [6] -14.4%

CC(=O)OCCOCNC(=S)N/N=C/c1ccccn1
inactive: [1] 24.2% | [2] 26% | [3] -8.35% | [4] 6.7% | [5] 12.6% | [6] 45.6%

C[C@]12CCC(=O)C=C1CC[C@@H]1C2=CC[C@]2(C)/C(=C\CO)CC[C@@H]12
inactive: [1] 7.5% | [2] -14.4% | [3] 10.8% | [4] -5.4% | [5] -10.8% | [6] 9.4%
